{"source": "PubChem BioAssay AID2315", "about": "(National Center for Advancing Translational Sciences (NCATS), 2010)", "note": "About 27,000 (9.3%) of roughly 290,000 compounds were called active. Many of the other results were omitted from the sample, so actives are more common in it than they were. Unmarked numbers belong to inactive results. Rule as the data show it: active = inhibition mostly above about 28% (no sharp cut-off); inactive = mostly below about 43%.", "data": [{"test": "A qHTS for Small Molecule Inhibitors of Shiga Toxin; as to inhibition: 0% is about no effect", "settings": "Vero cells, Shiga toxin protein synthesis inhibition reporter; at 38.7 µM, hits give high values", "values": [{"smiles": "Cc1ccc(CN2C(=O)N/C(=C/c3cc(C)n(-c4ccccn4)c3C)C2=O)cc1", "inhibition": "31.1%"}, {"smiles": "CC(C)(C)NC(=O)NCc1ccco1", "inhibition": "12.4%"}, {"smiles": "CCCOC(=O)c1[nH]c2c(c1C)C(=O)CC(c1cccs1)C2", "note": "(stereo not drawn)", "inhibition": "-12.4%"}, {"smiles": "COc1ccc(/C=C/C(=O)Nc2ccc3c(c2)OCCO3)cc1OC", "inhibition": "35.4%"}, {"smiles": "CCO[C@@H]1OC(C(=O)NCc2nc3ccccc3[nH]2)=C[C@H](C2CCCCC2)[C@H]1CCCO", "inhibition": "-8.66%"}, {"smiles": "N=C1C(c2nc3ccccc3s2)=C(O)CN1NC(=O)c1ccc([N+](=O)[O-])cc1", "inhibition": "49.3% (active)"}, {"smiles": "CCOC(=O)Cc1csc(NC(NC(=O)OCC)(C(F)(F)F)C(F)(F)F)n1", "inhibition": "-12.7%"}, {"smiles": "Cc1ccc(N2CCN(C3=NC(=O)/C(=C\\c4cccs4)S3)CC2)cc1", "inhibition": "-4.1%"}, {"smiles": "COCC1CCN(C(=O)C2CCC(=O)N(CC3CCCCC3)C2)CC1", "note": "(stereo not drawn)", "inhibition": "19.8%"}, {"smiles": "CC(=O)c1c(C)[nH]c(C(=O)COC(=O)c2cccc(S(=O)(=O)N(C)c3ccccc3)c2)c1C", "inhibition": "8.98%"}, {"smiles": "COc1cccc(NC(=O)COc2cc(C)cc3oc(=O)cc(C)c23)c1", "inhibition": "-4.63%"}, {"smiles": "O=S(=O)(c1ccccc1)N(Cc1cccc(F)c1)c1ccccc1", "inhibition": "-4.98%"}, {"smiles": "Cc1ccc(OC(=O)c2c(C)nn(-c3ccccc3)c2C)cc1", "inhibition": "66.5% (active)"}, {"smiles": "O=C(O)c1ccccc1C(=O)Nc1nc(-c2ccccc2)cs1", "inhibition": "-11.1%"}, {"smiles": "Cc1ccc(-c2nc(-c3ccncc3)no2)c(C)c1", "inhibition": "80.3% (active)"}, {"smiles": "COc1cc(C(=O)NCc2nnc(SCC(=O)c3ccc(Cl)cc3)o2)cc(OC)c1OC", "inhibition": "-10.7%"}, {"smiles": "O=C(/C=C/c1ccc([N+](=O)[O-])cc1)NCCSCc1ccco1", "inhibition": "-2.44%"}, {"smiles": "CC1=C/C(=N\\OS(=O)(=O)c2ccccc2)C=CC1=O", "inhibition": "67.3% (active)"}, {"smiles": "CCCOC1CCCN(C(=O)c2cc(COc3cncc(Cl)c3)on2)C1", "note": "(stereo not drawn)", "inhibition": "54.4% (active)"}, {"smiles": "COc1ccc(NC(=O)CN2C(=O)CSC2=O)cc1", "inhibition": "-1.96%"}, {"smiles": "COc1ccc(S(=O)(=O)Nc2cccc3cccnc23)c(N)c1", "inhibition": "-26.8%"}, {"smiles": "O=C(CSc1ccc(-c2ccc(Br)cc2)nn1)NCC1CCCO1", "note": "(stereo not drawn)", "inhibition": "2.72%"}, {"smiles": "CCc1nn(CCCC(=O)Nc2ccc(C)c(C)c2)c(=O)c2cc3occc3n12", "inhibition": "-3.08%"}, {"smiles": "Cc1cc(O)ccc1-c1cnc2ccccc2n1", "inhibition": "99.9% (active)"}, {"smiles": "Cc1[nH]c(C)c(S(=O)(=O)N2CCN(c3cccc(C(F)(F)F)c3)CC2)c1C(=O)N1CCCC1", "inhibition": "-8.08%"}, {"smiles": "CCOc1ccc(Nc2oc(Cc3ccccc3)nc2C#N)cc1", "inhibition": "58.5% (active)"}, {"smiles": "CS(=O)(=O)Nc1cccc(C2=NN(C(=O)c3cccc(F)c3)C(c3cccs3)C2)c1", "note": "(stereo not drawn)", "inhibition": "-7.67%"}, {"smiles": "COc1ccc(NC(=O)CSc2ncnc3[nH]ncc23)cc1", "inhibition": "-13.5%"}, {"smiles": "Cc1cnc(NC(=O)C2CCCC2)s1", "inhibition": "28.6%"}, {"smiles": "O=C(OCC#CCSc1nnc(-c2ccncc2)o1)c1sc2ccccc2c1Cl", "inhibition": "-13.4%"}, {"smiles": "Cc1nn(-c2ccccc2)c(Cl)c1C(=O)Nc1ccccc1", "inhibition": "108% (active)"}, {"smiles": "CC(=O)Nc1ccc(NC(=O)c2ccc3c(c2)C(=O)N(c2ccccc2C)C3=O)cc1", "inhibition": "-4.3%"}, {"smiles": "C/C(=N/OC(=O)c1cccc(C(F)(F)F)c1)c1cnccn1", "inhibition": "-18.2%"}, {"smiles": "Cc1ccc(Cl)cc1NC(=O)C1CCCN(c2cnccn2)C1", "note": "(stereo not drawn)", "inhibition": "-10.6%"}, {"smiles": "O=C(N/N=C/c1cc(Cl)cc([N+](=O)[O-])c1O)C(O)(c1ccccc1)c1ccccc1", "inhibition": "-2.27%"}, {"smiles": "COc1ccc(C)cc1Nc1nc(-c2c(C)[nH]c3ccccc23)cs1", "inhibition": "-3.8%"}, {"smiles": "COc1cccc(/C=C(/CC(=O)Nc2ccc(N3CCOCC3)cc2)c2nc3ccccc3s2)c1", "inhibition": "90.3% (active)"}, {"smiles": "COc1ccccc1CCNS(=O)(=O)c1cn(C)nc1C", "inhibition": "-8.83%"}, {"smiles": "CC(C)=CCCC1(C)C=Cc2c(ccc3c2[nH]c2cc(O)c(C)cc23)O1", "note": "(stereo not drawn)", "inhibition": "23.1%"}, {"smiles": "Cc1nc(C)c(-c2nnc(-c3cccc(S(=O)(=O)N(C)C)c3)o2)cc1C(=O)NN", "inhibition": "3.74%"}, {"smiles": "CN1CCN(NC(=O)Nc2ccc(Br)cc2)CC1", "inhibition": "24.3%"}, {"smiles": "CCCC[C@]12Cc3cc(OC)c(OC)cc3C(O1)C1=C(CC3(CCCCC3)OC1=O)O2", "inhibition": "inactive"}, {"smiles": "COc1ccccc1N1CCN(C(=O)c2cc(=O)c3cc(C)cc(C)c3o2)CC1", "inhibition": "3.39%"}, {"smiles": "COc1cc(C(=O)N2CCN(C)CC2)cc(OC)c1OC", "inhibition": "-8.49%"}, {"smiles": "Cc1ccc(S(=O)(=O)N2CCCC(C(=O)N3CCN(C)CC3)C2)cc1", "note": "(stereo not drawn)", "inhibition": "-6.59%"}, {"smiles": "O=C(NCc1ccccn1)c1ccc2nc(-c3ccco3)c(-c3ccco3)nc2c1", "inhibition": "5.29%"}, {"smiles": "Cc1ccc(-c2cc(N)on2)cc1", "inhibition": "108% (active)"}, {"smiles": "Cc1cc(C)c(S(=O)(=O)c2ccc(F)cc2C)c(=O)[nH]1", "inhibition": "3.7%"}, {"smiles": "CN(c1ccccc1)c1ccc(/C=c2\\s/c(=C(/C#N)C(=O)C(C)(C)C)n(Cc3ccco3)c2=O)cc1", "inhibition": "-15.7%"}, {"smiles": "Cc1ccc(CN(CC(=O)NCC2CCCO2)S(=O)(=O)c2ccc(C)cc2)cc1", "note": "(stereo not drawn)", "inhibition": "-7.48%"}, {"smiles": "CCCCc1ccc(NC(=S)N2CCCC(CO)C2)cc1", "note": "(stereo not drawn)", "inhibition": "87.2% (active)"}, {"smiles": "COc1cccc(N(C(=O)C2COc3ccccc3O2)C(C(=O)NC2CCCCC2)c2ccc(O)cc2)c1", "note": "(stereo not drawn)", "inhibition": "-2.98%"}, {"smiles": "COc1cc(C(=O)OC2CCOC2=O)c([N+](=O)[O-])cc1OC", "note": "(stereo not drawn)", "inhibition": "-8.09%"}, {"smiles": "CCc1ccc(C(CNc2nc(C(F)(F)F)nc3ccccc23)N(C)C)cc1", "note": "(stereo not drawn)", "inhibition": "-12.5%"}, {"smiles": "COc1ccc(S(=O)(=O)/N=C2\\C=C(NS(=O)(=O)c3ccccc3)C(=O)c3ccccc32)cc1", "inhibition": "61.3% (active)"}, {"smiles": "COc1cc(Nc2nc3ccc(Cl)cc3n3cnnc23)cc(OC)c1OC", "inhibition": "-9.44%"}, {"smiles": "COc1ccccc1N(CC(=O)N/N=C(\\C)c1ccccc1O)S(=O)(=O)c1ccc(C)cc1", "inhibition": "-3.24%"}, {"smiles": "COc1ccc(/C(N)=N/OC(=O)CCCc2ccccc2)cc1", "inhibition": "89.8% (active)"}, {"smiles": "O=C(NCc1ccccn1)c1cc2ccccc2oc1=O", "inhibition": "72.4% (active)"}, {"smiles": "Cc1ccc(NC(=O)c2oc(=O)c3ccccc3c2-c2ccccc2)c(C)c1", "inhibition": "-10.4%"}, {"smiles": "CCC(C(=O)OC)n1cnc2scc(-c3ccc(C)cc3)c2c1=O", "note": "(stereo not drawn)", "inhibition": "-4.36%"}, {"smiles": "O=C1CCN(CCCc2ccccc2)CCN1CCO", "inhibition": "-7.2%"}, {"smiles": "Cc1ccc(N=Cc2c(O)cc(C)oc2=O)c(C)c1", "inhibition": "-1.09%"}, {"smiles": "COc1ccc(Cl)cc1NC(=O)CCS(=O)(=O)c1ccc(Br)cc1", "inhibition": "-3.47%"}, {"smiles": "O=S(=O)(/C=C/c1ccccc1)N1CCNCC1", "inhibition": "-7.81%"}, {"smiles": "CN(C)c1nc(=Nc2cccc(Cl)c2)ss1", "inhibition": "77% (active)"}, {"smiles": "COc1ccc(N(Cc2cc3cc(OC)ccc3[nH]c2=O)S(C)(=O)=O)cc1", "inhibition": "-19.8%"}, {"smiles": "O=C1COc2ccc(S(=O)(=O)Nc3ccc(OC(F)(F)F)cc3)cc2N1", "inhibition": "-4.37%"}, {"smiles": "Cc1ccccc1CSc1nnc(Cn2c(=O)sc3ccccc32)n1C", "inhibition": "-3.34%"}, {"smiles": "O=C(O)C1CC=CCC1C(=O)NCCc1ccccc1", "note": "(stereo not drawn)", "inhibition": "5.17%"}, {"smiles": "Cn1nc(-c2ccccc2)c(-c2nc(-c3ccc(Cl)cc3)no2)c1Cl", "inhibition": "-16%"}, {"smiles": "COc1ccc(C(=O)NC2CCN(C(=S)NCCc3ccccc3)CC2)cc1", "inhibition": "2.57%"}, {"smiles": "COc1ccc(NC(=S)N2CCc3cc(OC)c(OC)cc3C2)cc1", "inhibition": "11.3%"}, {"smiles": "CC(C)[C@H](NC(=O)N1CCn2c1nc1ccccc12)C(=O)NC1CC1", "inhibition": "25.9%"}, {"smiles": "COc1cccc(CNc2ncc(-c3ccccc3)n2C)c1", "inhibition": "20.5% (active)"}, {"smiles": "Cc1ccnc(NC(=O)C(C)N2C(=O)c3ccccc3C2=O)c1", "note": "(stereo not drawn)", "inhibition": "16.9%"}, {"smiles": "Cn1cccc1/C=N/NC(=O)CNc1cccc2ccccc12", "inhibition": "6.61%"}, {"smiles": "O=C(Cc1ccc([N+](=O)[O-])cc1)Nc1ccc(C(=O)N2CCOCC2)cc1", "inhibition": "7.91%"}, {"smiles": "CN(Cc1ccccc1)C(=O)CSc1nc2ccccc2[nH]1", "inhibition": "70.2% (active)"}, {"smiles": "COc1ccc(-c2nnc3n2CCCCC3)cc1", "inhibition": "5.25%"}, {"smiles": "COc1ccc(-c2n[nH]c3c2CN(C(=O)c2ccc(F)cc2)CC3)cc1", "inhibition": "-7.56%"}, {"smiles": "CSc1ccc(CNC(=O)c2ccc(NC(=O)C3=CSCCO3)cc2)cc1", "inhibition": "16.6%"}, {"smiles": "O=[N+]([O-])c1ccc2nc(-c3ccccn3)[nH]c2c1", "inhibition": "102% (active)"}, {"smiles": "CC1CN(C(=S)SCC(=O)c2ccccc2)CC(C)O1", "note": "(stereo not drawn)", "inhibition": "94.2% (active)"}, {"smiles": "Cc1cccc(N2CCN(C(=O)c3cccc(N4C(=O)C5C6C=CC(C6)C5C4=O)c3)CC2)c1C", "note": "(stereo not drawn)", "inhibition": "-9.11%"}, {"smiles": "COC(=O)c1c(C)[nH]c(C(=O)NCCc2ccc(S(N)(=O)=O)cc2)c1C", "inhibition": "2.99%"}, {"smiles": "CC(C)C(=O)Nc1c(O)c2ccccc2[nH]c1=O", "inhibition": "23.1%"}, {"smiles": "CCCc1nn(C)c2c(=O)[nH]c(-c3cc(S(N)(=O)=O)ccc3OCC)nc12", "inhibition": "-4.47%"}, {"smiles": "O=C(Nc1ccc(Br)cc1)c1cc(S(=O)(=O)Nc2ccccn2)ccc1Cl", "inhibition": "-18.3%"}, {"smiles": "CCCc1nc(-c2cc3cc(C)ccc3[nH]c2=O)no1", "inhibition": "-2.41%"}, {"smiles": "CC(=O)Oc1ccc(N(C(C)=O)S(=O)(=O)c2ccc3ccccc3c2)cc1Br", "inhibition": "33.2%"}, {"smiles": "CC(C)S(=O)(=O)c1csc(NC(=O)Nc2ccc(Cl)cc2)c1Cl", "inhibition": "37.4%"}, {"smiles": "COc1ccc(NS(=O)(=O)c2cccc3nsnc23)cc1Cl", "inhibition": "-3.74%"}]}]}
